Experimental data published in PubChem BioAssay AID1259421 (Broad Institute, 2018).
“And” between values parts separate entries of the source, which are not always exact repeats. Equal entries are not always repeated. The campaign covered roughly 6,400 compounds. About 610 (9.5%) were called active. The sample as a whole holds a higher share of actives than the screen did. Values without a mark were called inactive. Cut-off read from the data, not from the text of the source: active = activity change below about -70%; inconclusive = no clear call, values can overlap the other calls; inactive = above that.

assay: T. gondii ME49Luc in HeLa cells, luciferase assay, 72 h, no IFN-y (AID 1259421); settings: hits give low values, concentration not given here

In the case of `CC1CC(C)C(=O)C(C(O)CC2CC(=O)NC(=O)C2)C1` (centres undefined), the activity change, negative = inhibition is reported as -83.8% (active).
With `C[C@@H]1C[C@@H]([C@H](O)CC2CC(=O)NC(=O)C2)C(=O)[C@@H](C)C1` the activity change, negative = inhibition was -81.3% (active) and -84.7% (active).
For `CN1CC(CNC(=O)OCc2ccccc2)CC2c3cccc4c3c(cn4C)CC21` (centres undefined), the activity change, negative = inhibition was 8.87% and 8.34%.
With `c1ccc(CCCN2CCN(CCOC(c3ccccc3)c3ccccc3)CC2)cc1` the activity change, negative = inhibition was -51.1% and -1.58%.
For `N#CC(C#N)=Cc1ccc(O)c(O)c1`, the activity change, negative = inhibition was 10.7% and 7.11%.
With `CC(C)(C)c1cc(C=C(C#N)C#N)cc(C(C)(C)C)c1O` the activity change, negative = inhibition was -90.8% (active) and -88.7% (active).
With `CC(=O)O[C@@H]1CC2C(C)(C)C(=O)C=C[C@]2(C)C2CC[C@]3(C)C(=CC(=O)O[C@H]3c3ccoc3)[C@@]21C` (some centres undefined) the activity change, negative = inhibition was -83.5% (active).
With `Cc1cccc(C(C)c2cnc[nH]2)c1C` (centres undefined) the activity change, negative = inhibition was 15.9% and 24.6%.
For `C[C@]12CC[C@H](O)C[C@H]1CC[C@@H]1[C@@H]2C[C@@H](O)[C@]2(C)[C@@H](C3=CC(=O)OC3)CC[C@]12O`, the activity change, negative = inhibition was -93.5% (active).
In the case of `C[C@]12[C@H](O)CC3C(CC[C@@H]4C[C@@H](O)CC[C@]34C)[C@@]1(O)CC[C@@H]2C1=CC(=O)OC1` (some centres undefined), the activity change, negative = inhibition is reported as -84.3% (active).
With `C[C@]12CC[C@H](O)C[C@H]1CC[C@@H]1[C@@H]2CC[C@]2(C)[C@@H](C3=CC(=O)OC3)CC[C@]12O` the activity change, negative = inhibition was -86.6% (active).

First: Oc1c(I)cc(I)cc1I
Second: CC(C)(C)c1cc(C=C(C#N)C#N)cc(Br)c1O
The activity change, negative = inhibition of the first is higher: 3.61% for the first, -39.2% for the second.

First: N#CC(C#N)=NNc1ccc(OC(F)(F)F)cc1
Second: COC[C@@H](NC(C)=O)C(=O)NCc1ccccc1
The activity change, negative = inhibition of the first is higher: 20% for the first, -51% for the second.

First: Oc1ccc2c3c1O[C@H]1c4oc5ccccc5c4C[C@@]4(O)C(C2)N(CC2CC2)CC[C@]314
Second: Oc1ccc2c3c1OC1c4oc5ccccc5c4CC4(O)C(C2)N(CC2CC2)CCC314 (centres undefined)
The activity change, negative = inhibition of the first is higher: -2.8% for the first, -19.3% for the second.

First: C/C(=C/C=C/[C@@H](C)C(=O)O)[C@H]1CN[C@H](C(=O)O)[C@H]1CC(=O)O
Second: CC(C)CC(NC(=O)C(Cc1ccccc1)NC(=O)CNC(=O)[C@H](C)NC(=O)C(N)Cc1ccc(O)cc1)C(=O)N[C@H](CCCN=C(N)N)C(=O)O (some centres undefined)
The activity change, negative = inhibition of the first is lower: 4.56% for the first, 10.6% for the second.

Going from `C[C@H]1CN(Cc2ccc(CC(=O)N3CCC(Nc4cccc(F)c4)CC3)cc2)CCN1` to `OC1CC2CCCC(C1)N2Cc1ccccc1` (centres undefined), the activity change, negative = inhibition falls from 4.86% to 4.85%.

Compared with `CN1C(=O)N(C)C2C1N(C)C(=O)N2C` (centres undefined), `CC1(C)C(=O)C=C[C@@]2(C)C1C[C@@H](O)[C@]1(C)C2CC[C@@]2(C)[C@H](c3ccoc3)OC(=O)[C@H]3O[C@]321` (some centres undefined) is higher in activity change, negative = inhibition: 5.58% for the first, 13.2% for the second.

Compared with `CC(=O)O[C@H]1C[C@@H](OC(C)=O)C(C)(C)C2C[C@@H](OC(C)=O)[C@]3(C)C(CC[C@@]4(C)[C@H](c5ccoc5)C(=O)[C@H]5O[C@]543)[C@]21C` (some centres undefined), `C[C@]12CC[C@H](O)C[C@H]1CC[C@@H]1[C@@H]2CC[C@]2(C)[C@@](O)(c3ccoc3)CC[C@]12O` is lower in activity change, negative = inhibition: 11.1% for the first, 2.9% for the second.

Compared with `CCN(CC)CCOC1CCC2(C)C(=CCC3C4CCC(=O)C4(C)CCC32)C1` (centres undefined), `C[C@]12CC[C@@H](O)C[C@@H]1CC[C@@H]1[C@@H]2CC[C@]2(C)C(=O)CC[C@@H]12` is higher in activity change, negative = inhibition: -5.47% for the first, 9.11% for the second.

First: CN1CC2CCCC(C1)C2OC(=O)C(O)(c1ccccc1)C1CCCC1 (centres undefined)
Second: C[C@]12CC[C@@H](O)C[C@@H]1CC[C@@H]1[C@@H]2CC[C@]2(C)[C@@H](C(=O)CO)CC[C@@H]12
The activity change, negative = inhibition of the first is higher: 36% for the first, 8.82% for the second.

First: C[C@H](N)Cc1cnc[nH]1
Second: NC1=NC(=O)N2CC12 (centres undefined)
The activity change, negative = inhibition of the first is higher: 10.9% for the first, 6.84% for the second.

Compared with `CCCCCCC(C)(C)c1ccc(C2CC(O)CCC2CCCO)c(O)c1` (centres undefined), `CC(=O)OCC(=O)[C@H]1CC[C@H]2[C@@H]3CC[C@H]4C[C@H](O)CC[C@]4(C)[C@H]3C(=O)C[C@]12C` is lower in activity change, negative = inhibition: 0.246% for the first, -8.47% for the second.

First: CC(=O)C1CCC2C3CCC4C[C@H](O)CCC4(C)C3C[C@H](O)C12C (some centres undefined)
Second: CC(=O)[C@H]1CC[C@H]2[C@@H]3CC[C@H]4C[C@H](O)CC[C@]4(C)[C@H]3C(=O)C[C@]12C
The activity change, negative = inhibition of the first is lower: 3.84% for the first, 12.1% for the second.

Going from `Cl/C=C\C[N+]12CN3CN(CN(C3)C1)C2` to `O=C1Nc2ccc(Cl)cc2C(c2ccccc2Cl)=NC1O` (centres undefined), the activity change, negative = inhibition falls from 5.98% to 5.64%.

Going from `N#CC(O[C@@H]1O[C@H](CO[C@@H]2O[C@H](CO)[C@@H](O)[C@H](O)[C@H]2O)[C@@H](O)[C@H](O)[C@H]1O)c1ccccc1` (some centres undefined) to `O=C1CN=C(c2cccc(Br)c2)c2oc3ccccc3c2N1`, the activity change, negative = inhibition rises from 19% to 22.5%.
